Assay outcomes (PubChem)
PNC inhibitor: inhibitors of perinucleolar compartment assembly. AID 2417. actives 3.1% (n = 140,000). PC3M PTB-GFP, PNC prevalence imaging, 16 h; active compounds read low. activity change (PNC), negative = inhibition, % at 10 µM;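 active = readout at or below -70, meaning at least 70% loss of cells showing the perinucleolar compartment, a nuclear body marking cancer cells; inconclusive = readout between -30 and a set limit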;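 note: plate controls were DMSO wells for no effect and camptothecin positive control wells for full effect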
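Compounds are pinned in duplicate onto adhered PC3M cells stably expressing GFP-tagged PTB and incubated 16 h at 37 C. Cells are then fixed, nuclei stained with Hoechst, and PNC-positive cells counted.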
HPGD block: inhibitors of human 15-hydroxyprostaglandin dehydrogenase (HPGD) | P15428 | purified HPGD, NADH fluorescence kinetic, PGE2 substrate | Potency, µM, for the others: at the top dose activity change, negative = inhibition, usual class: inhibitors | actives 4.3% (n = 150,000); note: potency is the fitted concentration of half-maximal effect
Target sequence (P15428 whole entry, looked up): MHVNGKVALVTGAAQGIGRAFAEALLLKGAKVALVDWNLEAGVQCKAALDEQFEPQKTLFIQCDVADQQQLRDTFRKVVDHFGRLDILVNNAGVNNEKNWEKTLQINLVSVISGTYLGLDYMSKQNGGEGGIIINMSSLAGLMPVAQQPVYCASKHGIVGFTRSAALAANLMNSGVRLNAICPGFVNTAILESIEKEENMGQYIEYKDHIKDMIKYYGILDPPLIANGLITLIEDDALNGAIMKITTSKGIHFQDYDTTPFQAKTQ
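NADH formation kinetics: reaction with 30 uM PGE2 and 1 mM NAD+ (final), 20 nM enzyme, Tris-HCl pH 8 with Tween 20, after 15 min compound preincubation at room temperature. Fluorescence change, last versus first of five reads.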
IMPase inh: membrane-permeable compound that blocks inositol monophosphatase; P97697; CHO-M1 cells, IP1 accumulation, HTRF TR-FRET ratio; 120,000 tested, under 10 active; inhibition (IP1 accumulation), % at 46.1 µM; AID 901; active = well fitted curve in the direction sought with a large enough effect in the signal ratio, not every such curve was filed as active; inconclusive = small, poorly fitted or top-dose-only effect, or a change in a side signal; inactive = no such curve, though single readings can be large or run the other way; the % refers to the signal ratio;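 note: cells stimulated with carbachol in lithium chloride buffer; plate controls were DMSO basal wells for no effect and reference inhibitor wells for full effect; higher means more IMPase inhibition seen as more IP1 and lower FRET ratio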
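CHO-M1, 2000 cells/well, cultured 16–30 h; cpd up to 46 uM; carbachol (50 uM solution, stimulation buffer w/ 50 mM LiCl, pH 7.4), 30 min 37C; IP-One TR-FRET, 10 min RT; Ex 320/Em 665, 620; Hill-fit AC50.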
Lamin A splicing: changes lamin A minigene splicing in HeLa cells; HeLa LMNA splicing GFP/RFP minigene ratio, 48 h; Potency, µM (titrated, usually from 46.1 µM), without a hit: top-dose ratio change, negative = inhibition, usual class: inhibitors; actives 0.01% (n = 200,000); AID 1487; active = well fitted inhibition curve with a large enough effect in the signal ratio, with a control signal flat, not every such curve was filed as active; inconclusive = small, poorly fitted or top-dose-only effect, or effect the other way, or a change in a side signal; the % refers to the signal ratio; note: potency is the fitted concentration of half-maximal effect
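S3 HeLa cells stably expressing lamin A-EGFP splicing minigene plus DsRed2, 600 cells/well, 48 h compound exposure at 37C. Laser-scanning cytometry; analysed as GFP (500-530 nm)/RFP (575-640 nm) total intensity ratio; 0.5% DMSO vehicle.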
KinaseGlo FLuc: counter-screen: inhibitors of Kinase-Glo firefly luciferase; Q27757; Potency, µM (doses to about 38.3 µM), inactives show at the top dose activity change, negative = inhibition, most hits filed as inhibitors; actives 0.28% (n = 200,000); AID 1379; Kinase-Glo luciferase, ATP luminescence, 8 min; active = well fitted inhibition curve with a large enough effect; inconclusive = small, poorly fitted or top-dose-only effect; note: potency is the fitted concentration of half-maximal effect; nearly all actives have a fitted effect of over 60% in size
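Luminescence was the read-out, taken after 8-minute incubation at ambient temperature. Luciferase turned over luciferin with 10 uM ATP in imidazole pH 7.2 buffer containing KCl, MgCl2, Tween 20 and BSA.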
ALDH1A1 inh: blocks purified human ALDH1A1 activity; P00352; actives 7.3% (n = 220,000); Potency, µM (doses to about 75.3 µM), for inactives: top-dose activity, negative = inhibition, hits mostly inhibitors; Purified ALDH1A1, NADH fluorescence, propionaldehyde substrate;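 note: potency is the fitted concentration of half-maximal effect; plate controls were no enzyme wells and a reference inhibitor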
Target sequence (P00352 whole entry, looked up): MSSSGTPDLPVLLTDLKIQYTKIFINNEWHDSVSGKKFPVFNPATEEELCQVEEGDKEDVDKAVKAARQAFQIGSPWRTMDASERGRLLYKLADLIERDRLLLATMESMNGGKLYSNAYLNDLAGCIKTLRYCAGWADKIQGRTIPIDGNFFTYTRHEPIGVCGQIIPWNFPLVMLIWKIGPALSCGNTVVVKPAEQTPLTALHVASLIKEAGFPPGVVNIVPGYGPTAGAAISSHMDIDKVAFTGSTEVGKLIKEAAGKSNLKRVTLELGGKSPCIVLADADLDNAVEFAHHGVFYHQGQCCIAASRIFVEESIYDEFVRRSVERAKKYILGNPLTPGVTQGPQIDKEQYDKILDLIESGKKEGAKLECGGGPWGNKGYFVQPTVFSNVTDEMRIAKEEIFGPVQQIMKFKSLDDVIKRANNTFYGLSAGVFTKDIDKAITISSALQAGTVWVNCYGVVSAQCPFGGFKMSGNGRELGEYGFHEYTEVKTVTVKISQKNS
* hit, by the source's call; [ ] = dose if it differs, or a comment. In the library only some 10% were active in any assay of this set; here they are far more common. Unless noted, calls come from the whole dose curve; as a rule, active = well fitted inhibition curve with a large enough effect (not every such curve was filed as active); inconclusive = small, poorly fitted or top-dose-only effect, or another doubt; inactive = no such curve, though single readings can be large or run the other way. Unless noted, % is set by controls: 0 for no effect and ±100 for the full control effect.

Results for COc1cc(C(=O)N/N=C/c2sc(=O)n(-c3ccccc3)c2Cl)cc(OC)c1OC ?
PNC inhibitor: 1.8; HPGD block: -0.6%; Lamin A splicing: -24.1%; KinaseGlo FLuc: 3.3%; ALDH1A1 inh: inconclusive

What do the screens show for `COc1ccc(Oc2nnnn2-c2ccccc2)cc1`?
PNC inhibitor: inconclusive; HPGD block: -6.8%; IMPase inh: -4.2[0.369 µM]; Lamin A splicing: -6.3%; KinaseGlo FLuc: -4.2%; ALDH1A1 inh: 7.94µM*

How did Cc1oc2cc3c(C(=O)N4CCCCC4)c(C)oc3cc2c1C(=O)N1CCCCC1 do in these assays?
PNC inhibitor: -5.9; HPGD block: 4.47µM*; IMPase inh: 4.9; Lamin A splicing: inconclusive; KinaseGlo FLuc: -4.2%; ALDH1A1 inh: inconclusive

How did COCCCn1c(SCc2nnc(-c3ccc(OC)c(OC)c3)o2)nc2ccccc2c1=O do in these assays?
PNC inhibitor: -100.0*; HPGD block: 20µM*; IMPase inh: -1.5; Lamin A splicing: inconclusive; KinaseGlo FLuc: 1.0%; ALDH1A1 inh: -15.3%

Results for NC(=S)NNc1cccc(Cl)c1 ?
PNC inhibitor: 16.7; HPGD block: -21.7%; IMPase inh: -3.7; Lamin A splicing: 8.5%; KinaseGlo FLuc: -4.2%; ALDH1A1 inh: 1.58µM*

What do the screens show for `O=[N+]([O-])c1ccc(C=Nc2ccc(Cl)c([N+](=O)[O-])c2)s1`?
Lamin A splicing: inconclusive; KinaseGlo FLuc: -0.5%; ALDH1A1 inh: 14.1µM*

How did COc1ccc(C2C(=O)N(C3CCCCCC3)CC(=O)N2Cc2ccccc2)cc1OC (centres undefined) do in these assays?
PNC inhibitor: 64.8; HPGD block: -2.1%; IMPase inh: 5.2; Lamin A splicing: 3.0%; KinaseGlo FLuc: -1.1%; ALDH1A1 inh: -11.9%

Results for Cn1c(=O)c2[nH]c(=O)cnc2n(C)c1=S ?
Lamin A splicing: 0.3%[46 µM]; KinaseGlo FLuc: 2.3%; ALDH1A1 inh: 20µM*

How did COc1ccc(CNS(=O)(=O)c2cc3c(cc2C)n(C)c(=O)c(=O)n3C)cc1 do in these assays?
Lamin A splicing: 11.6%[46 µM]

How did COc1ccc(OCc2nnnn2-c2ccccc2)cc1 do in these assays?
PNC inhibitor: -92.7*; HPGD block: -8.1%; IMPase inh: 6.9[1.84 µM]; Lamin A splicing: -3.1%; KinaseGlo FLuc: 2.5%; ALDH1A1 inh: inconclusive

How did O=[N+]([O-])c1ccc(N2CCN(C(=S)NCc3ccc(Cl)cc3)CC2)cc1 do in these assays?
ALDH1A1 inh: 11.2µM*

What do the screens show for `COc1ccc(C2=C(c3ccc([N+](=O)[O-])cc3)C(=O)OC2)cc1`?
KinaseGlo FLuc: -2.7%; ALDH1A1 inh: 4.3%

How did Cc1oc(C(C)(C)C)cc1C(=O)N1CCN(C(c2ccccc2)c2ccccc2)CC1 do in these assays?
Lamin A splicing: 7.7%[46 µM]; ALDH1A1 inh: 8.91µM*

What do the screens show for `CCc1ccc(NC(=O)c2cc(S(=O)(=O)N3CCCCCC3)ccc2F)cc1`?
Lamin A splicing: 8.2%[46 µM]

Results for COc1ccc(O)c(/C=N/NC(=S)Nc2cccc(S(=O)(=O)N(C)C)c2)c1 ?
PNC inhibitor: 59.6; HPGD block: inconclusive; Lamin A splicing: inconclusive; KinaseGlo FLuc: -1.6%; ALDH1A1 inh: inconclusive

Results for COc1ccc(-c2cn3cccnc3n2)cc1NC(=O)Cc1ccccc1 ?
Lamin A splicing: -0.7%[46 µM]

What do the screens show for `CC(C)(C)c1ccc(C(=O)N2CCN(Cc3cc(=O)n4nc(-c5ccccc5F)sc4n3)CC2)cc1`?
Lamin A splicing: -4.9%[46 µM]

What do the screens show for `COc1ccc(C(=O)c2cn(CC(=O)Nc3cc(C)ccc3C)c3nc(C)ccc3c2=O)cc1`?
Lamin A splicing: 12.0%[46 µM]

How did O=C(Cn1nc(-c2ccccc2)nc(Cc2ccccc2)c1=O)Nc1ccc(Cl)cc1 do in these assays?
Lamin A splicing: 0.1%[46 µM]

What do the screens show for `O=C(N/N=C/c1c(O)ccc2ccccc12)c1cccc(C(F)(F)F)c1`?
PNC inhibitor: -93.0*; HPGD block: inconclusive; Lamin A splicing: inconclusive; KinaseGlo FLuc: 4.0%; ALDH1A1 inh: -14.1%

How did COc1ccccc1OCC(=O)Nc1ccc(S(=O)(=O)N2CCCCCC2)cc1 do in these assays?
PNC inhibitor: 44.0; HPGD block: inconclusive; IMPase inh: 0.4; Lamin A splicing: inconclusive; KinaseGlo FLuc: 3.3%; ALDH1A1 inh: -57.8%

Results for O=C1C=CC(=O)N1c1ccc(Sc2ccc([N+](=O)[O-])cc2)cc1 ?
ALDH1A1 inh: 0.794µM*

Results for O=C1C[C@@H](O)[C@@H](O)[C@@H]2[C@H]3C(=O)N(c4ccc(F)cc4F)C(=O)[C@@H]3CC[C@@H]12 ?
ALDH1A1 inh: 4.5%[13.5 µM]

How did COc1ccc(C(=O)n2nc(-c3ccco3)nc2SC)cc1OC do in these assays?
PNC inhibitor: -26.6; HPGD block: inconclusive; IMPase inh: -5.3; Lamin A splicing: -5.7%; KinaseGlo FLuc: -1.3%; ALDH1A1 inh: 28.2µM*

What do the screens show for `Cc1[nH]nc(SCC(=O)N2CCCCC2)c1[N+](=O)[O-]`?
PNC inhibitor: 27.3; HPGD block: 28.2µM*; IMPase inh: 2.6; Lamin A splicing: 3.7%; KinaseGlo FLuc: -9.8%; ALDH1A1 inh: inconclusive

How did CCS(=O)(=O)c1c(S(=O)(=O)CC)c2cc(C(C)(C)C)ccn2c1C(=O)c1ccc(F)cc1 do in these assays?
IMPase inh: -6.9

How did COc1ccc(OCC(=O)NC(Cc2c[nH]c3ccccc23)C(=O)O)cc1 (centres undefined) do in these assays?
IMPase inh: 5.3

Results for CCOC(=O)c1ccc(NC(=O)CCn2ccc(C)n2)cc1 ?
Lamin A splicing: 6.1%[46 µM]

Results for O=C(Nc1cccc(F)c1)N1CC[C@@]2(CCCN(C(=O)c3csnn3)C2)C1 ?
HPGD block: -13.7%; KinaseGlo FLuc: -3.6%; ALDH1A1 inh: -7.0%

Results for Nc1nc(=S)[nH]c2c1C1(CCCC1)Cc1ccccc1-2 ?
PNC inhibitor: 21.6; HPGD block: 12.6µM*; IMPase inh: -11.6; Lamin A splicing: 3.9%; KinaseGlo FLuc: -1.8%; ALDH1A1 inh: -10.3%

Results for COCC(C)n1c(C)cc(C(=O)CSc2nc3ccccc3c(=O)[nH]2)c1C (centres undefined) ?
PNC inhibitor: 36.2; HPGD block: 31.6µM*; IMPase inh: 10.6; Lamin A splicing: inconclusive; KinaseGlo FLuc: -4.6%; ALDH1A1 inh: -7.7%
